Laboratory results as given in PubChem BioAssay (NCATS).
Values joined by “and” are separate entries in the source; they are usually repeats but may differ in a detail not shown here. Identical values can stand only once. Inconclusive results are not listed. More than one record can exist for a structure, and the calls need not agree. Active and inactive are the calls of the source. Unless noted, the call rests on the fitted dose curve; in most records, active means well fitted curve in the direction sought with a large enough effect; inconclusive means small, poorly fitted or top-dose-only effect, or another doubt; inactive means no such curve, though single readings can be large; an effect the other way counts as inactive or inconclusive.

Columns and labels:
[1] = qHTS profiling of the MIPE4 collection as inhibitors of Plasmodium falciparum (3D7) proliferation (AID 743344; call rule not given here;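 further: scaled between DMSO vehicle wells and 0.29 µM artemisinin as full inhibition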); conditions: P. falciparum 3D7 in erythrocytes, SYBR Green DNA fluorescence, 72 h; at 28.5 µM unless noted
Method in brief: (§1)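 Parasite DNA was quantified by SYBR Green I fluorescence (ex 485, em 535 nm) after overnight lysis in saponin/Triton buffer at room temperature. Cultures at 0.3% parasitemia and 2.5% hematocrit were first exposed to compound for 72 h at 37 C; signals were normalised to artemisinin (0.29 uM) and vehicle wells.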

[2] = qHTS profiling of the MIPE4 collection as inhibitors of Plasmodium falciparum (DD2) proliferation (AID 743345; call rule not given here); conditions: P. falciparum Dd2 in erythrocytes, SYBR Green DNA, 72 h; at 28.5 µM unless noted
Method in brief: as §1

[3] = qHTS profiling of the MIPE4 collection as inhibitors of Plasmodium falciparum (HB3) proliferation (AID 743347; call rule not given here;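 further: plate controls were DMSO vehicle wells for no effect and artemisinin wells for full effect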); conditions: P. falciparum HB3 in erythrocytes, SYBR Green DNA, 72 h; at 28.5 µM unless noted
Method in brief: as §1

[4] = High-throughput drug toxicity screening in the BPDCN cell line Gen2.2 (AID 1224824; call rule not given here;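 further: cells exposed to compounds for 48 h before reading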); conditions: Gen2.2 BPDCN cells; at 45.8 µM (top of the series) unless noted
Method in brief: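 CellTiter-Glo luminescence after 48 h compound exposure of Gen2.2 cells; percent activity set with DMSO as 100% and bortezomib (9.2 uM final) as 0%. Cells seeded at 500 per well, RPMI + 10% FBS, 37 °C.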

[5] = High-throughput drug toxicity screening in the BPDCN cell line Cal-1 (AID 1224825; call rule not given here); conditions: Cal-1 BPDCN cell viability, qHTS; at 45.8 µM (top of the series) unless noted
Method in brief: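 CellTiter-Glo luminescence after 48 h compound exposure; percent activity scaled with DMSO as 100% and bortezomib (9.2 uM final) as 0%. Cal-1 cells seeded at 500/well in RPMI, 10% FBS, no phenol red.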

[6] = qHTS assay for measurement of the activity of small molecule inhibitors on Zika virus induced Caspase-3 activity in human iPSC derived neural progenitor cells (hNPCs) (AID 1224857); further: nearly all actives have a fitted effect of over 65% in size; further: potency means the concentration at half of the fitted maximal effect
Method in brief: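 hNPCs seeded 350 cells/well, cultured 16–20 h; compounds added 1 h before ZIKV (2 FFU/cell), 37 C 6 h. Caspase-Glo 3/7 luminescence after 30 min RT; % inhibition from induction scaled to uninfected (0%) and infected (100%) wells.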

[7] = qHTS assay for measurement of the activity of small molecule inhibitors on Zika virus induced Caspase-3 activity in human astrocytoma cells (AID 1224859); further: potency means the concentration at half of the fitted maximal effect
Method in brief: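 Luminescence read-out (Caspase-Glo 3/7, 30 min RT) of caspase activity in SNB-19 cells infected 6 h with ZIKV, 2 FFU/cell, after 1 h compound pretreatment; % inhibition from induction normalised to uninfected (0%) and infected (100%) wells.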

[8] = qHTS Screen of the MIPE 4.0 Collection Against Ewings Sarcoma (RDES) (AID 1259252); further: nearly all actives have a fitted effect of over 35% in size; further: potency means the concentration at half of the fitted maximal effect
Method in brief: (§2)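 Dose series incubated 48 h with cells in RPMI plus 5% FBS, glutamine and penicillin/streptomycin; cell viability then quantified via CellTiter-Glo.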

[9] = qHTS Screen of the MIPE 4.0 Collection Against Ewings Sarcoma (TC71) (AID 1259253); further: nearly all actives have a fitted effect of over 40% in size; further: potency means the concentration at half of the fitted maximal effect
Method in brief: as §2

[10] = qHTS Screen of the MIPE 4.0 Collection Against Ewings Sarcoma (EW8) (AID 1259255); further: nearly all actives have a fitted effect of over 35% in size; further: potency means the concentration at half of the fitted maximal effect;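 on viability: 100% = DMSO-treated cells and 0% = medium-only wells without cells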
Method in brief: as §2

[11] = qHTS assay to identify small molecule inhibitors of chordoma cells - UCH-1 (AID 1259355); further: nearly all actives have a fitted effect of over 55% in size; further: potency means the concentration at half of the fitted maximal effect
Method in brief: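 Screening used approved and investigational drugs in 15-point titration against 800 seeded cells per well. A fixed combination of auranofin with camptothecin, doxorubicin, rubitecan and topotecan followed compound addition, and growth was scored by CellTiter-Glo after 48hr.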

[12] = qHTS assay to identify small molecule inhibitors of chordoma cells - UCH-2 (AID 1259356); further: on the % scale 0 is the no-effect control and ±100 the full control effect
[13] = qHTS profiling of the MIPE4 collection as inhibitors of Plasmodium falciparum (DD2) proliferation (Rep 2) (AID 743346; call rule not given here); conditions: P. falciparum Dd2 in erythrocytes, SYBR Green DNA, 72 h; at 28.5 µM unless noted
Method in brief: as §1

[14] = qHTS Screen of the MIPE 4.0 Collection Against Ewings Sarcoma (TC32) (AID 1259256); further: nearly all actives have a fitted effect of over 45% in size; further: potency means the concentration at half of the fitted maximal effect
Method in brief: as §2

[15] = Identifying Small Molecule Inhibitors of Pancreatic Cancer Stem Cells (SN12C, Adherent) (AID 1259358);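 further: cell survival measured after 48 h of compound exposure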
Method in brief: (§3)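 Endpoint: ATP-based luminescence, 48 h drug exposure. Bortezomib at 9.2 uM final as full-kill control; DMSO vehicle as negative control; activity normalized between vehicle and cell-free wells.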

[16] = Identifying Small Molecule Inhibitors of Pancreatic Cancer Stem Cells (A278, Adherent) (AID 1259361);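 further: viability read after 48 h compound exposure; 100% = DMSO-treated cells and 0% = cell-free media-only wells; nearly all actives have a fitted effect of over 35% in size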
Method in brief: as §3

[17] = Identifying Small Molecule Inhibitors of Pancreatic Cancer Stem Cells (Panc1, Adherent) (AID 1259362); conditions: Potency: viability;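 further: compound exposure lasted 48 h before the viability read; plate controls were DMSO-treated cells for no effect and cell-free media wells for full effect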
Method in brief: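 Adherent (2D) versus sphere (3D) formats; spheres generated 14 d in SCM beforehand. Compound transferred by pin tool after 4 h, 48 h incubation, CellTiter-Glo endpoint.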

| Structure (SMILES) | parasite growth, % of DMSO control [1] [%] | parasite growth remaining, % of DMSO control (lower = more inhibition) [2] [%] | growth, % of control [3] [%] | cell viability, % of control (lower = more cytotoxic) [4] [%] | viability (% of control) [5] [%] | Potency [6] | Potency [7] | Potency [8] | Potency [9] | Potency [10] | Potency [11] | outcome [12] | parasite growth, % of control (lower = inhibition) [13] [%] | Potency [14] | Potency [15] | IC50 (viability decrease) [16] | Potency [17] |
| --- | --- | --- | --- | --- | --- | --- | --- | --- | --- | --- | --- | --- | --- | --- | --- | --- | --- |
| NCCS(=O)(=O)O | 102 | 102 | 110 | 573 | 133 | inactive | inactive | inactive | inactive | inactive | inactive | inactive |  |  |  |  |  |
| O=C(c1ccc(OCCN2CCCCC2)cc1)c1c(-c2ccc(O)cc2)sc2cc(O)ccc12 | 7.18 | 32.9 | 9.13 | 67.1 | 40.4 | inactive | inactive | 2.35 µM (active) | 7.43 µM (active) |  | inactive | inactive | 20.8 | 8.33 µM (active) |  |  |  |
| Nc1ccn([C@H]2CC[C@@H](CO)O2)c(=O)n1 | 114 | 115 | 176 | 251 | 102 | inactive | inactive |  | inactive | inactive |  |  |  | inactive |  |  |  |
| CN(C)c1nc(N(C)C)nc(N(C)C)n1 | 89.4 | 102 | 101 | 97.5 | 106 | inactive | inactive |  |  | inactive | inactive | inactive | 104 | inactive |  |  |  |
| Cc1ccc(-c2cc(C(F)(F)F)nn2-c2ccc(S(N)(=O)=O)cc2)cc1 | 21.9 | 64.9 | 7.95 | 250 | 90.2 | inactive | inactive |  | 13.2 µM (active) | 20.9 µM (active) | inactive | inactive | 35 | 11.8 µM (active) |  |  |  |
| CCCNCC(O)COc1ccccc1C(=O)CCc1ccccc1 (stereo not given) | 5.54 | 6.97 | 6.85 | 6.23 | 1.7 | inactive | inactive |  | 14.8 µM (active) | 20.9 µM (active) | inactive | inactive |  |  |  |  |  |
| Cn1cnc2c1c(=O)[nH]c(=O)n2C | 8.09 | 7 | 9 | 12.2 | 13.2 | inactive | inactive |  | 23.5 µM (active) | 23.5 µM (active) | inactive | inactive |  | 23.5 µM (active) |  |  |  |
| CCC1(C)CC(=O)NC1=O (stereo not given) | 99.5 |  | 102 | 184 | 128 | inactive | inactive |  |  | inactive | inactive | inactive |  |  |  |  |  |
| O=C(Nc1ccc([N+](=O)[O-])cc1Cl)c1cc(Cl)ccc1O | 5.14 | 6.45 | 3.45 | 10.1 | 20.3 | inactive and 1.05 µM (active) | 2.82 µM (active) and 1.18 µM (active) and 1 µM (active) | 16.6 µM (active) | 1.32 µM (active) | 16.6 µM (active) | 3.98 µM (active) |  | 6.93 | 1.32 µM (active) |  |  |  |
| CN(C)CCCN1c2ccccc2CCc2ccc(Cl)cc21 | 19.3 | 12 | 21.5 | 29.4 | 11.8 | inactive | inactive | 0.662 µM (active) | 0.743 µM (active) | 2.96 µM (active) |  | inactive |  | 2.96 µM (active) |  |  |  |
| Clc1ccc2c(c1)C(N1CCNCC1)=Nc1ccccc1O2 | 50.7 | 28.9 | 67.9 | 72.6 | 102 | inactive | inactive | 10.5 µM (active) | 16.6 µM (active) | 16.6 µM (active) |  | inactive |  | 18.7 µM (active) |  |  |  |
| CN(C)C(=N)N=C(N)N | 97.5 | 99.4 | 110 | 165 | 99.5 | inactive | inactive |  | inactive | inactive | inactive | inactive |  | inactive | inactive | inactive | inactive |
| CC(=O)OCC(CCn1cnc2cnc(N)nc21)COC(C)=O | 99.1 | 136 | 98.2 | 153 | 106 | inactive | inactive | inactive | inactive | inactive | inactive | inactive |  | inactive |  |  |  |
| O=C(CCCN1CCC(O)(c2ccc(Cl)cc2)CC1)c1ccc(F)cc1 |  |  |  | 58.3 | 48.3 | inactive | inactive |  | 18.7 µM (active) |  | inactive | inactive |  | 20.9 µM (active) |  |  |  |
| CN(CCOc1ccc(NS(C)(=O)=O)cc1)CCc1ccc(NS(C)(=O)=O)cc1 | 115 | 89.2 | 56.2 | 181 | 112 | inactive | inactive |  | 16.6 µM (active) |  | inactive | inactive |  |  |  |  |  |
| CC[C@@]1(O)C(=O)OCc2c1cc1n(c2=O)Cc2cc3c(CN(C)C)c(O)ccc3nc2-1 | 13.9 | 16.9 | 21.3 | 14.6 | 3.81 | inactive | inactive |  | 0.0372 µM (active) | 0.0332 µM (active) |  |  | 33.7 |  |  |  |  |
| CCOC(=O)c1ncn2c1CN(C)C(=O)c1cc(F)ccc1-2 |  |  |  | 100 | 17.4 | inactive | inactive |  | inactive |  | inactive | inactive |  | 13.2 µM (active) |  |  |  |
| COC(=O)Nc1nc2ccc(C(=O)c3cccs3)cc2[nH]1 | 54.5 | 93.5 | 80 | 19.7 | 10.7 | inactive | inactive | 0.0037 µM (active) | 0.0118 µM (active) | 0.0047 µM (active) |  | inactive |  | inactive |  |  |  |
